In the library only some 4.1% were active in any assay of this set; here they are far more common.
Beta apoptosis: blocks beta cell apoptosis; protection from apoptosis, % (test concentration not listed); hit rate 0.8% among 300,000; AID 435005; INS-1E cytokine-induced death, ATP luminescence, 48 h; percent of positive-control rescue, neutral wells zero;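 active = Every replicate reaches about 75%, or at least half do and their mean reaches it too, limit read from the data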;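 note: 0% = cytokine-treated negative control wells and 100% = positive control rescue; higher means more ATP so stronger rescue from cytokine killing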
aSyn UTR inh: MLPCN primary screen, SNCA 5' untranslated region | alpha-synuclein 5'UTR reporter, inhibitor activity | inhibition, % (tested at 7.5 µM) | hit rate 0.82% among 300,000; in the data active = inhibition above about 60%;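 note: H4 neuroglioblastoma cells stably carrying SNCA 5'UTR luciferase fusion; 0% = DMSO wells and 100% = positive control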
A1 inh: inhibitors of the anti-apoptotic protein A1, read as caspase activation; hit rate 0.066% among 330,000; caspase activation, % (no concentration beside the values); MEF A1-2A-BIM cells, Caspase-Glo 3/7 luminescence, 3 h; percent of clofoctol response, vehicle zero;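 active = over half of replicate activation scores above 10%, or exactly half above 10 with the replicate mean above 10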
Mdm2 MdmX PPI: human Mdm2/MdmX binding inhibition. SaOS-2 split-luciferase Mdm2/MdmX complementation, luminescence. inhibition, % at 8 µM. hit rate 3% among 330,000. AID 485346;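 active = inhibition of at least 50% at 8 µM in the primary screen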
CSC inhib: cancer stem cell inhibition. cancer stem cell-like cells viability, luminescence. inhibition, % at 7.5 µM. AID 2717. hit rate 1.1% among 300,000; in the data active = inhibition above about 75%; tested in HMLE shEcad cells
The depositor's hits bear a star; / = no result shown.

SMILES	Beta apoptosis	aSyn UTR inh	A1 inh	Mdm2 MdmX PPI	CSC inhib
Cc1ccc(S(=O)(=O)Nc2ccc(O)c3ccccc23)c(C)c1	96*	14	1	/	31
O=C1/C(=C\c2ccc(O)c(O)c2)SC(=S)N1Cc1ccccc1	-1	12	0	40	104*
CCn1c(C)nc2cc(-c3nnc(-c4c(-c5ccccc5)noc4C)o3)ccc21	113*	19	0	5	38
COc1cccc(-c2ccc(C#N)c(SCC(=O)NCc3ccco3)n2)c1	-8	-19	0	28	-11
c1ccc(-c2csc3ncnc(NCC4COc5ccccc5O4)c23)cc1 (stereo not drawn)	127*	14	-1	/	50
c1ccc(-c2cc3c(ccc4nonc43)nn2)cc1	5	-96	-6	-31	4
Cc1cc2cc(CN3C(=O)c4ccccc4C3=O)ccc2n1C	100*	-3	0	5	19
CCN(CC(=O)Nc1ccc(N2CCOCC2)cc1)C(=O)Cc1ccccc1	-2	/	0	-32	/
COc1ccc(N=Cc2nc(-c3ccco3)oc2O)cc1	-2	-111	-5	-2	1
COc1cccc(-c2sc3ccc(OC)cc3c2C#CC2(O)CCCCC2)c1	-14	/	0	21	105*
Cc1c(C(=O)N(Cc2ccccc2)Cc2cccs2)cnn1-c1ccc(Cl)cc1	/	-4	1	25	80*
CCn1c(SCC(=O)Nc2sccc2C(N)=O)nnc1C1CC1	/	/	/	-17	/
CCCCCn1c(=O)[nH]c2cc(C(=O)NCCCN3CCCCC3CC)ccc2c1=O (stereo not drawn)	-7	-15	0	34	-11
CCOc1cc(/C=N/O)cc(Br)c1OCc1ccc(Cl)cc1	10	20	1	15	117*
Cc1ccc(C(=O)/C=C/C(=O)c2ccc(C)cc2)cc1	0	-8	9.9*	44	64
C/C(=N\Nc1nc2ccccc2[nH]1)c1ccccn1	92*	87*	1	32	/
CCOc1ccc(NC(=O)CCCc2cc(-c3ccc(OCC)cc3)on2)cc1	3	35	0	-7	-21
COc1ccc(Cl)cc1-c1nc(-c2ccc(NC(=O)c3ccncc3)cc2)no1	9	2	0	6	-1
Cc1cc(C(=O)C(C)OC(=O)c2ccc(NC(=O)CC#N)cc2)c(C)n1-c1ccccc1 (stereo not drawn)	/	-24	0	-7	13
O=C(O)CCc1ccc(S(=O)(=O)Nc2cc(C(F)(F)F)ccc2N2CCCC2)cc1	/	/	/	5	/
COc1ccccc1C(=O)COC(=O)c1ccc(N(C)C)cc1	-7	-218	-2	-240	6
Cc1cc(-c2csc3nc[nH]c(=S)c23)cc(C)c1C	22	2	-1	40	104*
Cc1nc(Nc2ccc(S(=O)(=O)N3CCCCC3C)cc2)c2nnn(Cc3ccccc3)c2n1 (stereo not drawn)	76*	26	0	25	6
COc1ccc(C2/C=C\CN(C(=O)C3CC3)[C@H](Cc3ccccc3)C(=O)N2Cc2ccc(F)cc2)cc1 (stereo partly drawn)	86*	34	-1	40	0
CCOc1ccccc1-n1c(CN2CCN(C(=O)c3ccco3)CC2)nc2ccccc2c1=O	4	111*	0	34	61
SMILES	Beta apoptosis	aSyn UTR inh	A1 inh	Mdm2 MdmX PPI	CSC inhib
COc1ccc(C2C3=C(CC(C)(C)CC3=O)Nc3cc4c(cc32)OCO4)cc1 (stereo not drawn)	-11	-26	0	5	/
COc1ccccc1-c1cc(-c2ccccc2)nc(SCC(=O)O)c1C#N	-1	-12	0	6	11
COc1ccc(/C=C2\SC(=O)N(CCCC(=O)Nc3ccc(C(=O)O)cc3)C2=O)cc1OC	-2	73*	1	-2	-7
CCc1ccc(NC(=O)c2cnn3ccccc23)cc1	-2	78*	-9	-11	19
CCC1=Nc2cc(C(=O)NCc3ccco3)ccc2Sc2ccc(C)cc21	16	104*	0	/	43
CN(C)S(=O)(=O)c1ccc(N2CCCC2)c(C(=O)NCC(=O)Nc2ccc(F)c(F)c2)c1	5	/	0	-12	/
Cc1ccc(NC(=O)c2c(-c3c(F)cccc3Cl)noc2C)cc1F	96*	-10	0	16	5
COc1cc(OC)cc(C(=O)OC/C(O)=C(\C#N)c2nc3ccccc3[nH]2)c1	101*	8	-1	2	37
Cc1cc(C)c(C)c(S(=O)(=O)N2CCN(C(=O)c3ccccc3OCc3c(C)noc3C)CC2)c1C	2	/	0	-2	/
Cc1cccc(CN2CCN(C(C)C(=O)NC(C)c3ccccc3)CC2)c1 (stereo not drawn)	-13	8	0	-28	1
Cc1cc(-c2n[nH]c(=S)n2/N=C/C(Cl)=C/c2ccccc2)n[nH]1	-16	-164	0	20	0
COc1ccc(Nc2nc(-c3ccccc3O)nc3ccccc23)cc1	21	-5	0	24	81*
COc1cccc(/C=N/Nc2nc3ccccc3[nH]2)c1OC	/	-106	-1	-34	1
Cc1ccc(-c2ccc(SCC(=O)N3CCN(c4ccccc4)CC3)nn2)cc1	-2	-91	-1	-1	2
Cc1ccc(-c2c[n+](Cc3ccc(Cl)c(Cl)c3)c3n2CCC3)cc1	89*	20	0	35	33
COc1ccc(CN(C)c2ncnc3sccc23)c(OC)c1OC	10	-9	0	32	77*
CC(C(=O)N1CCc2ccccc21)N(C)CC(=O)Nc1cccc(F)c1 (stereo not drawn)	-3	/	1	10	/
COC(=O)c1sc(NC(=O)C2c3ccccc3Oc3ccccc32)c(C(=O)OC)c1C	116*	24	0	9	16
CC1CN(C(=O)CCNC(=O)c2ccccc2Cl)CC(C)O1 (stereo not drawn)	-4	7	-1	7	-2
COc1cccc(Cn2c(NCC(C)C)nc3c2c(=O)n(C)c(=O)n3C)c1	-3	9	-1	4	/
COc1cccc(N2CCN(Cc3nc4scc(-c5ccccc5)c4c(=O)[nH]3)CC2)c1	-4	-20	0	39	82*
CCC(CO)Oc1cc(NCc2ccc(Cl)cc2Cl)c2ncn(C(C)C)c2c1 (stereo not drawn)	7	/	0	37	111*
CC(=O)Nc1ccc(S(=O)(=O)NC2=C(N3CCN(C)CC3)C(=O)c3ccccc3C2=O)cc1	99*	71*	0	27	7
CCc1ccc(C(=O)NNc2cc(Cl)ccc2Cl)cc1	92*	10	0	21	5
Cc1c(C(=O)O)[nH]c2c1C(=O)CC(c1ccc(C(C)(C)C)cc1)C2 (stereo not drawn)	-5	-31	-1	-9	-14
CCC(C)Sc1cc(-c2nc3ccc(C)cn3c2NCc2ccccc2)ccc1OC (stereo not drawn)	/	-14	0	/	-29
CN(C)CCC(=O)C(Cc1ccccc1)c1ccccc1 (stereo not drawn)	/	99*	1	19	64
CCOC(=O)c1ccc(S(=O)(=O)N2CCN(C(=O)C3CSC4(C)CCC(=O)N34)CC2)cc1 (stereo not drawn)	-6	/	0	14	/
Cc1cc(C)n(-c2nc(Nc3ccccc3)nc(-n3nc(C)cc3C)n2)n1	3	-8	0	13	7
